Screens (PubChem BioAssay)
PPARg SRC-1 ag: PPARgamma agonists recruiting SRC-1 coactivator, primary screen, biochemical | activation, % at 8 µM | Peroxisome proliferator-activated receptor gamma (Homo sapiens), P37231 | 0.41% of 200,000 active | PPARgamma-SRC-1 coactivator recruitment biochemical assay; in the data active = activation above about 19%
Target sequence (P37231 whole entry, looked up): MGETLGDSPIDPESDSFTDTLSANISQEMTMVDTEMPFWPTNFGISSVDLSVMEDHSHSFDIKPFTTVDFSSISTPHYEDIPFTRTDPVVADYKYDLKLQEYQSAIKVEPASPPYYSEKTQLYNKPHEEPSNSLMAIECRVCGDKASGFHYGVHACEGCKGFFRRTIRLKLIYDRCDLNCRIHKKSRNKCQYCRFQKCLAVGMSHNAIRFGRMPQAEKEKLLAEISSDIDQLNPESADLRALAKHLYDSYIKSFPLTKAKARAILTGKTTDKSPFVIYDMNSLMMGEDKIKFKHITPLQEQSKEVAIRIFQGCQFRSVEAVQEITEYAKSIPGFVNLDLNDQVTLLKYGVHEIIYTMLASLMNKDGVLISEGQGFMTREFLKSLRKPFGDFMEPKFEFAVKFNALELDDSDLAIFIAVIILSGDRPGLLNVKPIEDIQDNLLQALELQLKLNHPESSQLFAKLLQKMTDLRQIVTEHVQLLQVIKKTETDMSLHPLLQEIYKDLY
PPARg SRC-3 ag: PPARgamma agonists recruiting SRC-3 coactivator, primary screen, biochemical. biochemical PPARgamma/SRC-3 coactivator recruitment assay. activation, % at 8 µM. 0.26% of 200,000 active. AID 731, 2007; in the data active = activation above about 23%
SRC2 TRFRET art: TR-FRET signal artefacts, primary screen, artefact control for PPARgamma SRC-2 agonist project, biochemical. TR-FRET ratio at 8 µM. 0.4% of 200,000 active. TR-FRET artefact counter-screen; stronger effect = higher value; in the data active = TR-FRET ratio above about 2000
PPARg SRC2 recr: agonists of PPARg-SRC-2 recruitment, primary screen, biochemical, HTS | Peroxisome proliferator-activated receptor gamma (Homo sapiens), P37231 | PPARgamma LBD-SRC-2 recruitment | activation, % at 8 µM | 0.34% of 200,000 active | AID 1032, 2008
SRC1 TRFRET art: TR-FRET detection interference compounds, primary screen, artefact control for PPARgamma SRC-1 recruitment agonists, biochemical, TR-FRET emission ratio; TR-FRET detection artefact counter-screen; stronger effect = higher value; TR-FRET ratio at 8 µM; 0.34% of 99,000 active; in the data active = TR-FRET ratio above about 2300
SRC3 TRFRET art: TR-FRET detection interference compounds, artefact control for PPARgamma SRC-3 recruitment agonists, biochemical, TR-FRET ratio; TR-FRET artefact counter-screen, PPARgamma/SRC-3 format; stronger effect = higher value; TR-FRET ratio at 8 µM; 0.39% of 99,000 active; AID 1048, 2008; in the data active = TR-FRET ratio above about 2000
PPARg SRC2 conf: agonists of PPARgamma SRC-2 coactivator recruitment, confirmation, biochemical, HTS; shares compounds with PPARg SRC-3 ag; biochemical SRC-2 recruitment by PPARgamma; activation, % at 8 µM; 52% of 790 active
PPARg SRC1 conf: PPARgamma agonists recruiting SRC-1 coactivator, confirmation, biochemical. shares compounds with PPARg SRC-3 ag. PPARgamma–SRC-1 coactivator recruitment biochemical assay. activation, % at 8 µM. 43% of 790 active. AID 1300, 2008; in the data active = activation above about 20%
PPARg SRC3 conf: PPARgamma-driven SRC-3 coactivator recruitment agonists, confirmation, biochemical; shares compounds with PPARg SRC-3 ag; biochemical PPARgamma-SRC-3 coactivator recruitment, agonist mode; activation, % at 8 µM; 29% of 790 active; AID 1301, 2008; in the data active = activation above about 24%
Each line names hits and unclear results; the compound was inactive in the other large screens (follow-up assays come after a bar, where shown). This is a sample that favours compounds with a hit; in the whole collection about 0.9% have one here. Cut-off read from the data, not from the text of the source, unless noted: active = activation above about 22%; inactive = the rest.

Cc1nc(NC(N)=S)sc1C(=O)Nc1ccccc1	PPARg SRC-3 ag 27 (no result: SRC1 TRFRET art, SRC3 TRFRET art) | PPARg SRC2 conf inactive | PPARg SRC1 conf inactive | PPARg SRC3 conf inactive
COc1c(F)c(F)c(C(=O)Nc2ccc3oc(-c4ccncc4)nc3c2)c(F)c1F	PPARg SRC-1 ag 82, PPARg SRC-3 ag 74 (no result: SRC1 TRFRET art, SRC3 TRFRET art) | PPARg SRC2 conf 71 | PPARg SRC1 conf 66 | PPARg SRC3 conf 49
O=c1oc2cc(O)c(Cl)cc2c2ccccc12	PPARg SRC-1 ag 59, PPARg SRC-3 ag 54, SRC2 TRFRET art 4246, PPARg SRC2 recr 102, SRC1 TRFRET art 3291, SRC3 TRFRET art 4295 | PPARg SRC2 conf 55 | PPARg SRC1 conf 34 | PPARg SRC3 conf 39
COCCNC(=O)[C@H]1C[C@@H]1[C@H](NP(=O)(c1ccccc1)c1ccccc1)c1ccccc1	none
CCC1=NN2C(=N)/C(=C\c3cccn3-c3cccc(Cl)c3)C(=O)N=C2S1	PPARg SRC-3 ag 28 | PPARg SRC2 conf inactive | PPARg SRC1 conf inactive | PPARg SRC3 conf inactive
O=C(CSc1nc2ccccc2c(=O)n1-c1ccc(F)c(Cl)c1)Nc1cccc(S(=O)(=O)N2CCOCC2)c1	none
Cc1nn(C)c(C)c1S(=O)(=O)N(CC(=O)N1CCc2ccccc2C1)c1ccc(C(C)C)cc1	none (no result: SRC1 TRFRET art, SRC3 TRFRET art)
Cc1cccc(Nc2nc(-c3ccccc3)c(C(=O)Nc3cccnc3)s2)c1	PPARg SRC-1 ag 29, PPARg SRC-3 ag 27, SRC2 TRFRET art 2484, PPARg SRC2 recr 38, SRC1 TRFRET art 3448, SRC3 TRFRET art 3117 | PPARg SRC2 conf 57 | PPARg SRC1 conf 44 | PPARg SRC3 conf 38
Cc1cc(C(=O)OCC(=O)c2ccc(Br)s2)c(C)o1	PPARg SRC-1 ag 20, PPARg SRC-3 ag 31 (no result: SRC1 TRFRET art, SRC3 TRFRET art) | PPARg SRC2 conf 41 | PPARg SRC1 conf 30 | PPARg SRC3 conf 30
S=c1[nH]ncn2c1cc1oc3ccccc3c12	PPARg SRC-1 ag 31, PPARg SRC-3 ag 28, SRC2 TRFRET art 2319, PPARg SRC2 recr 37, SRC1 TRFRET art 2955, SRC3 TRFRET art 2852 | PPARg SRC2 conf inactive | PPARg SRC1 conf inactive | PPARg SRC3 conf inactive
O=S(=O)(c1ccccc1)c1cnn2c(C(F)(F)F)cc(-c3ccccc3)nc12	none (no result: SRC1 TRFRET art, SRC3 TRFRET art)
Cc1nc(N)sc1C(=O)Nc1ccccc1	none (no result: SRC1 TRFRET art, SRC3 TRFRET art)
CCC(c1nnnn1CCc1ccccc1)N1CCN(c2ccc(OC)cc2)CC1 (stereo unspecified)	none (no result: SRC1 TRFRET art, SRC3 TRFRET art)
Cc1ccccc1Cn1nnc(-c2cccc(C(=O)O)c2)n1	none (no result: SRC1 TRFRET art, SRC3 TRFRET art)
COC(=O)c1[nH]c2cc(OC)ccc2c1N	PPARg SRC-3 ag 28 (no result: SRC1 TRFRET art, SRC3 TRFRET art) | PPARg SRC2 conf inactive | PPARg SRC1 conf inactive | PPARg SRC3 conf inactive
O=C(Cn1cnc2c(nnn2Cc2ccccc2F)c1=O)N1CCN(c2ccccc2)CC1	none (no result: SRC1 TRFRET art, SRC3 TRFRET art)
O=C(Nc1cccnc1)c1sc(Nc2ccccc2)nc1-c1ccccc1	PPARg SRC-1 ag 48, PPARg SRC-3 ag 42, SRC2 TRFRET art 2618, PPARg SRC2 recr 55, SRC1 TRFRET art 3708, SRC3 TRFRET art 3330 | PPARg SRC2 conf 79 | PPARg SRC1 conf 59 | PPARg SRC3 conf 54
CCc1ccc(-n2c(SCC(=O)Nc3cccc(S(=O)(=O)NC4=NCCCCC4)c3)nc3ccccc3c2=O)cc1	none
COC(=O)c1c(NC(=S)Nc2ccccc2Cl)sc(C)c1C	PPARg SRC-1 ag 22, PPARg SRC-3 ag 38, SRC2 TRFRET art 2012, PPARg SRC2 recr 31 (no result: SRC1 TRFRET art, SRC3 TRFRET art) | PPARg SRC2 conf 31 | PPARg SRC1 conf 24 | PPARg SRC3 conf inactive
COc1cc(CNc2ccc(N3CCCC3)cc2)cc(Cl)c1OC	none
COc1ccc(-n2c(=S)[nH]c3c(sc(=S)n3-c3ccccc3)c2=O)c(OC)c1	none
Brc1cc(Br)c2nc(-c3cccs3)ccc2c1	PPARg SRC-1 ag 23, PPARg SRC-3 ag 52, SRC2 TRFRET art 2365, PPARg SRC2 recr 45 (no result: SRC1 TRFRET art, SRC3 TRFRET art) | PPARg SRC2 conf 36 | PPARg SRC1 conf 24 | PPARg SRC3 conf inactive
CCOC(=O)c1c(NC(=O)CSc2nnc(-c3ccccc3)o2)sc(C(C)=O)c1C	none (no result: SRC1 TRFRET art, SRC3 TRFRET art)
CCSC1=N/C(=C\c2ccc(OC)cc2)C(=O)N1	none
Nc1nc(Nc2ccc(Cl)cc2)n[nH]1	none (no result: SRC1 TRFRET art, SRC3 TRFRET art)
CCCCOC(=O)CNc1n[nH]c(=S)[nH]c1=O	PPARg SRC-1 ag 48, PPARg SRC-3 ag 95, SRC2 TRFRET art 2722, PPARg SRC2 recr 66 (no result: SRC1 TRFRET art, SRC3 TRFRET art) | PPARg SRC2 conf 80 | PPARg SRC1 conf 61 | PPARg SRC3 conf 55
CCOC(=O)c1cc(-c2ccccc2)sc1NC(=S)Nc1cc(C)ccn1	none (no result: SRC1 TRFRET art, SRC3 TRFRET art)
CN(C)c1ccc(NC(=O)CSc2nc(N)c(C(=O)Nc3ccc(N(C)C)cc3)s2)cc1	PPARg SRC2 recr 24 (no result: SRC1 TRFRET art, SRC3 TRFRET art) | PPARg SRC2 conf inactive | PPARg SRC1 conf inactive | PPARg SRC3 conf inactive
O=C(O)c1cn(-c2ccc(N3CCCC3)c(F)c2)c2c(F)c(F)c(F)cc2c1=O	PPARg SRC-1 ag 67, PPARg SRC-3 ag 38, SRC2 TRFRET art 3278, PPARg SRC2 recr 68, SRC1 TRFRET art 4223, SRC3 TRFRET art 3524 | PPARg SRC2 conf inactive | PPARg SRC1 conf inactive | PPARg SRC3 conf inactive
O=C(Nc1ccc(Cl)cc1)Nc1nc(-c2sccc2Br)cs1	none (no result: SRC1 TRFRET art, SRC3 TRFRET art)
C/C(=N/NS(=O)(=O)c1ccc(Cl)cc1)c1cccc(O)c1	none (no result: SRC1 TRFRET art, SRC3 TRFRET art)
CC1=NOC(=O)/C1=C\c1ccc(-c2ccccc2Br)o1	PPARg SRC-1 ag 82, PPARg SRC-3 ag 51, SRC2 TRFRET art 3893, PPARg SRC2 recr 118, SRC1 TRFRET art 4294, SRC3 TRFRET art 3608 | PPARg SRC2 conf 79 | PPARg SRC1 conf 61 | PPARg SRC3 conf 58
COc1ccc(-c2csc3[nH]c(=S)n(-c4ccccc4)c(=O)c23)cc1OC	SRC2 TRFRET art 2183, PPARg SRC2 recr 25, SRC1 TRFRET art 2467, SRC3 TRFRET art 2099 | PPARg SRC2 conf inactive | PPARg SRC1 conf inactive | PPARg SRC3 conf inactive
Cc1cc(NS(=O)(=O)c2ccc(Br)s2)no1	none (no result: SRC1 TRFRET art, SRC3 TRFRET art)
CC(C)COC(=O)CNc1n[nH]c(=S)[nH]c1=O	PPARg SRC-1 ag 52, PPARg SRC-3 ag 86, SRC2 TRFRET art 2814, PPARg SRC2 recr 63 (no result: SRC1 TRFRET art, SRC3 TRFRET art) | PPARg SRC2 conf 78 | PPARg SRC1 conf 58 | PPARg SRC3 conf 52
CCOC(=O)c1c(NC(=O)CSc2nnc(Cc3ccccc3)o2)sc(C(C)=O)c1C	PPARg SRC-3 ag 44, SRC2 TRFRET art 2328, PPARg SRC2 recr 36 (no result: SRC1 TRFRET art, SRC3 TRFRET art) | PPARg SRC2 conf inactive | PPARg SRC1 conf inactive | PPARg SRC3 conf inactive
Cc1ccnc2nc(C(=O)N3CCN(c4ccc(F)cc4)CC3)nn12	none (no result: SRC1 TRFRET art, SRC3 TRFRET art)
N/C(COc1ncn(-c2ccccc2)n1)=N\S(=O)(=O)c1ccccc1	none
CN(C)c1ccc(N/C=C/C(=O)C(C)(C)C)cc1	PPARg SRC-3 ag 70, SRC2 TRFRET art 2723, PPARg SRC2 recr 81 (no result: SRC1 TRFRET art, SRC3 TRFRET art) | PPARg SRC2 conf inactive | PPARg SRC1 conf inactive | PPARg SRC3 conf inactive
